Molecules are shown by their SMILES. Among all 340,000 compounds or so, about 3,400 (1%) were called active. The entries come from a sample that favours actives as a whole. A number with no mark means an inactive call.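 Rule for the calls: active = inhibition above the mean over all tested compounds plus 3 SD (cut at about 4.2% in these data); inactive = the rest.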

The test deals with Nuclear receptor subfamily 0 group B member 1 (Homo sapiens) (UniProt P51843). The experiment in a line: relief of DAX1 transcriptional repression – cell-based, HEK293, Gal4-DAX1, luciferase luminescence, primary screen (AID 504766).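 Note: 0% = DAX1-transfected cells with DMSO and 100% = empty-vector control cells with DMSO; inhibition shows as a rise in luminescence from relieved DAX1 repression.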 The note with it: HEK293 Gal4-DAX1 luciferase reporter, at 6.75 µM, stronger effect = higher value.
Nuclear receptor subfamily 0 group B member 1 (Homo sapiens), sequence (P51843 207-470 limits assumed): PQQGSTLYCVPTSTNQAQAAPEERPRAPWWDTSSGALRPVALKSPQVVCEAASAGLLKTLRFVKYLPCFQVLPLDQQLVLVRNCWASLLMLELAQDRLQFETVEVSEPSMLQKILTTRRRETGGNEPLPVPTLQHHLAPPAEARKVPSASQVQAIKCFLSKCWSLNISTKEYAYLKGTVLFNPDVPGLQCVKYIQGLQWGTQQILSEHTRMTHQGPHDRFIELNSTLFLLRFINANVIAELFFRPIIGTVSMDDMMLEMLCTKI
In the case of `COc1ccc(NC(=O)CN2C(=O)NC(C)(c3ccccc3)C2=O)cn1` (stereo unspecified), the inhibition was 1.1%.

As to `COc1ccc(-n2nc(C(=O)NCC(=O)N3CCN(c4ccccc4OC)CC3)c3ccccc3c2=O)c(OC)c1`, the inhibition was -1.07%.

As for `O=C(Nc1sc2c(c1C(=O)O)CCC2)c1ccccc1F`, the inhibition was 0.36%.

With `C[C@H](CO)N1C[C@H](C)[C@@H](CN(C)S(=O)(=O)c2ccc(Oc3ccccc3)cc2)OCc2cn(nn2)CCCC1=O`, the inhibition was 0.27%.

As for `CC1(C)C2CCC1(C)C(OC(=O)CCn1ccnc1)C2` (stereo unspecified), the inhibition is 0.23%.

Turning to `Nc1cccc(OCCCCCOc2cccc(N)c2)c1`, the inhibition is -0.21%.

Regarding `O=C(CN1CCCSc2ccccc21)N1CCN(S(=O)(=O)c2ccccc2)CC1`, the inhibition is 0.49%.

For the molecule `O=C(Nc1cccc(C(=O)O)c1)/C(=C\c1ccccc1)NC(=O)c1ccc(Br)o1`, the inhibition was 1.84%.

As to `CC(C)n1ncc2c(C(=O)N3CCN(Cc4cccs4)CC3)cc(C3CC3)nc21`, the inhibition is -1.38%.

In the case of `COC(=O)c1sccc1NC(=O)c1csc2c1CCCC2`, the inhibition is 4.39% (active).

In the case of `Cc1cccc(S(=O)(=O)N(C)C[C@H]2OCc3cnnn3CCCC(=O)N([C@@H](C)CO)C[C@H]2C)c1`, the inhibition is 2.68%.

In the case of `COc1ccc(CCNC(=O)CN(c2ccccc2)S(=O)(=O)c2ccccc2)cc1`, the inhibition is -1.2%.

As for `O=C(c1ccncc1)N1CCN(S(=O)(=O)c2cccc([N+](=O)[O-])c2)CC1`, the inhibition was 0.88%.

Consider `CCn1c(CSCc2c(Cl)cccc2Cl)n[nH]c1=S`, for which the inhibition was -0.93%.

Regarding `CCOC(OCC)c1ccc(/C=C\c2nccc(N)n2)cc1`, the inhibition is 4.34% (active).

Take `NC(=O)C1CCCN(CC(=O)N2CCN(c3ccccc3)CC2)C1` (stereo unspecified): the inhibition is 6.46% (active).

For `Clc1ccc(-c2cc(COc3ccccc3)no2)cc1Cl`, the inhibition was 0.18%.

Turning to `O=C(NN=Cc1ccc([N+](=O)[O-])cc1)C1CC1`, the inhibition is 0.79%.

For `N#CCCN1CCN(S(=O)(=O)c2ccc(S(=O)(=O)NC3CC3)cc2)CC1`, the inhibition was -1.02%.

Turning to `COc1ccc(-c2nnc(SC(C)C#N)o2)cc1` (stereo unspecified), the inhibition is 4.68% (active).

On to `FC(F)(F)c1ccnc(Oc2ccc(C3=NCCS3)cc2)c1`, for which the inhibition is 6.14% (active).

As to `COc1ccc(C(=O)NNC(=O)c2cnccn2)cc1[N+](=O)[O-]`, the inhibition was 1.76%.

Consider `CC(C)(C)NC(=O)C(=O)NN=C1CCCCCCC1`, for which the inhibition is 6.84% (active).

Take `CN1CCN(c2ccncc2S(=O)(=O)N2CCCC2)CC1`: the inhibition was 0.96%.

As to `Cc1ccnc(SC2CC(=O)N(c3ccccc3)C2=O)n1` (stereo unspecified), the inhibition was 2.33%.

As for `COc1ccc(-n2c(-c3ccc(Cl)cc3)n[nH]c2=S)c(OC)c1`, the inhibition is 0.25%.

For `COc1ccc(N2C(=O)c3ccccc3NC2c2ccc(OC)c(CN3CCOCC3)c2)cc1` (stereo unspecified), the inhibition was 3.5%.

As for `CN1CCc2c(sc3c2c(NCc2ccco2)nc2nnnn23)C1`, the inhibition is 5.18% (active).

For `N#CC1=C(N)Oc2cc(N)ccc2C1c1ccccc1` (stereo unspecified), the inhibition is 0.38%.

As for `C[C@@H]1CN([C@@H](C)CO)C(=O)c2cc(Br)cnc2O[C@@H]1CN(C)C(=O)C1CCCCC1`, the inhibition is 1.82%.

With `Oc1ccccc1-c1cc(-c2ccc(Cl)cc2)n[nH]1`, the inhibition was 3.28%.

Turning to `CC1=C(C)CC(C(=O)NC(C)CCc2ccccc2)C(C(=O)O)C1` (stereo unspecified), the inhibition was 4.67% (active).

Consider `CC1CCCC(C)N1C(=O)COC(=O)c1ccccc1C(=O)c1ccccc1` (stereo unspecified), for which the inhibition is 1.22%.

Consider `COc1ccc(NC(=O)C(Br)C(C)C)cc1` (stereo unspecified), for which the inhibition was 1.41%.

On to `Cc1cc(N=Nc2ccc3ccccc3c2)ccc1O`, for which the inhibition is 4.42% (active).

For `CC(=O)Nc1cccc(C(=O)OCN2C(=O)c3ccccc3C2=O)c1`, the inhibition is 0.92%.

With `CC(=O)OCC(COC(C)=O)OC(C)=O`, the inhibition is -0.24%.

As for `COc1ccc(OC)c(NC(=O)C2CCCN2S(=O)(=O)c2ccc3c(c2)CC(C)N3C(C)=O)c1` (stereo unspecified), the inhibition is 1.18%.

Consider `COc1cc(/C=N/N2CCN(c3ccccc3)CC2)ccc1OC(C)=O`, for which the inhibition is -0.26%.

Consider `COc1ccc(N)cc1NC(=O)CN1CCOCC1`, for which the inhibition was 1.8%.

Take `CN(C)CCNc1ccc(-c2n[nH]c(=O)c3ccccc23)cc1[N+](=O)[O-]`: the inhibition was 4.46% (active).

As for `CN(C)C(CNC(=O)c1ccc(OCc2cn3ccccc3n2)cc1)c1ccco1` (stereo unspecified), the inhibition was 0.93%.

Regarding `CC1(C)CC(=O)C/C(=N\NC(=O)c2cccs2)C1`, the inhibition is -0.39%.

Consider `CCCCN(C(C)=O)c1ccc2c(c1)C1CC2CCN1Cc1ccccc1` (stereo unspecified), for which the inhibition was 1.48%.

Turning to `CCN(CC)C(=O)C1=C(C)N(Cc2ccccc2)C(=O)C(CC(=O)NC(c2ccccc2)c2ccccc2)C1` (stereo unspecified), the inhibition is -0.09%.

With `COCCCN1C(=O)C(CC(=O)NCc2cccs2)CC(C(=O)N2CCOCC2)=C1C` (stereo unspecified), the inhibition is 1.28%.

Turning to `COc1cc(SC)ccc1C(=O)NCCOc1ccccc1Cl`, the inhibition was 4.52% (active).

For the molecule `COc1ccc(CN2C(=O)C(CC(=O)NCCN3CCOCC3)CC(C(=O)N(C(C)C)C(C)C)=C2C)cc1` (stereo unspecified), the inhibition was -0.44%.

For the molecule `COc1ccc(NC(=O)CSc2nnnn2-c2cccc(OC)c2)cc1`, the inhibition was 0.03%.

Consider `CN(C)/C=C(/C(=O)c1ccccc1)S(=O)(=O)c1ccc(Cl)cc1`, for which the inhibition is -0.08%.

Take `CCCCCCNC(=O)O[C@H]1CN(C(=O)OC(C)C)N(C(=O)OC(C)C)[C@@H]2CN(S(=O)(=O)c3ccc(C)cc3)C[C@]12O`: the inhibition is 0.72%.

As for `O=C(CSc1ccc(Cl)cc1)NC1CC1`, the inhibition is 0.27%.

`Cc1cccc(C)c1OCC(=O)NC(Cc1c[nH]c2ccccc12)C(=O)O` (stereo unspecified): the inhibition was 0.88%.

As for `CC1(C)CC(=O)NC=C(c2ccccc2)C1`, the inhibition is -0.26%.

Take `CC(=NNC(N)=O)C1CC2CCC1CC2` (stereo unspecified): the inhibition is 0.34%.

Turning to `COc1ccc(-c2ccc(CN3C(CC(C)C)C(=O)N(Cc4cn(CC5CCCCC5)nn4)CCS3(=O)=O)cc2)cn1` (stereo unspecified), the inhibition was -0.76%.

Consider `Nc1cccc(-c2cc(-c3ccccc3)nc(-c3cccc(N)c3)n2)c1`, for which the inhibition was -0.66%.

Take `CCn1c(SCC(=O)Nc2ccc3c(c2)OCCO3)nnc1-c1ccncc1`: the inhibition was 6.79% (active).

For the molecule `CCCNC(=O)C1CC(=O)N(c2ccc(OCc3ccccc3)cc2)C1` (stereo unspecified), the inhibition is 2.8%.

For `Cc1nc2c(ncn2-c2ccccc2)c(=O)n1NC(=O)CN1CCCC1`, the inhibition was 8.39% (active).

With `c1cnn(-c2cc(N3CCOCC3)ncn2)c1`, the inhibition was 0.28%.

For the molecule `O=C(c1ccc(F)cc1)n1cc(C(=S)N2CCOCC2)c2ccccc21`, the inhibition is 1.01%.

Consider `O=C(c1ccco1)N1CCN(Cc2cccc(C(F)(F)F)c2)CC1`, for which the inhibition was 4.58% (active).

For the molecule `CC1C/C(=N/NC(=O)c2cccs2)CC(C)(C)C1` (stereo unspecified), the inhibition is 5.93% (active).

With `CC(C)CNS(=O)(=O)c1ccc(C(=O)Nc2ccc3c(c2)OCO3)cc1`, the inhibition is 0.58%.

Turning to `O=C(O)CCn1c(Cc2ccccc2)nc2ccccc21`, the inhibition was 0.63%.

In the case of `C(=N\Nc1ccc2ccccc2n1)/c1ccc2c(c1)OCO2`, the inhibition was -2.05%.

`N#CCCC(C#N)(c1cccnc1)N1CCOCC1` (stereo unspecified): the inhibition is -0.32%.

On to `CN(c1ccccc1)S(=O)(=O)c1ccc(C(=O)NCc2cccnc2)cc1`, for which the inhibition is -0.1%.

For `C[C@@H]1CCCCO[C@H](CN(C)Cc2ccccc2)[C@@H](C)CN([C@H](C)CO)C(=O)c2cc(NS(=O)(=O)c3ccc(Cl)cc3)ccc2O1`, the inhibition was -0.88%.

Turning to `Cc1ccc(S(=O)(=O)NCCSc2ccccc2)cc1[N+](=O)[O-]`, the inhibition was -0.31%.

As to `COc1ccccc1-n1c(SCC(=O)Nc2ccc(Cl)cc2)nc(O)c(Cc2ccccc2)c1=O`, the inhibition is 1.11%.

For the molecule `CCCCCCOC(=O)NCC(O)c1ccccc1` (stereo unspecified), the inhibition was 4.4% (active).

In the case of `O=C(CNC(=O)c1cc(=O)[nH]c2ccccc12)Nc1ccc(F)c(F)c1`, the inhibition is 7.53% (active).

For the molecule `COc1ccc(NC(=S)NCCNC(C)=O)cc1`, the inhibition was 4.78% (active).

As for `C[C@@H]1CN([C@H](C)CO)C(=O)c2cc(-c3ccc(F)cc3)cnc2O[C@H]1CN(C)C(=O)c1ccc(F)cc1`, the inhibition is -1.22%.

Take `COc1ccc(N(C(=O)CNC(=O)c2ccco2)C(C(=O)NCC2CCCO2)c2ccccc2)cc1Cl` (stereo unspecified): the inhibition was 0.19%.

In the case of `CC(C)CCC(=O)Nc1cc(S(=O)(=O)N2CCOCC2)ccc1N1CCCC1`, the inhibition was -0.01%.

With `Cc1ccc(-c2ccc(C3=CC(=O)CC(C)(C)C3=O)cc2)cc1`, the inhibition was 3.24%.

Regarding `CC12C(=O)N(n3cnnc3)C(=O)C1C1C=CC2C1` (stereo unspecified), the inhibition was 5.77% (active).

For `CCOc1ccc2sc(NS(=O)(=O)c3ccc(N)cc3)nc2c1`, the inhibition is 2.57%.

With `O=C(C[C@H]1C[C@@H]2c3cc(NC(=O)C4CCC4)ccc3O[C@@H]2[C@H](CO)O1)NC1CCCCC1`, the inhibition was 1.37%.

Take `CCCSc1nc(NCc2ccco2)c2c3c(sc2n1)COC(C)(CC)C3` (stereo unspecified): the inhibition was 1.15%.

As to `O=C(C1CCCO1)N1CCN(C(=O)C23CC4CC(CC(C4)C2)C3)CC1` (stereo unspecified), the inhibition was -0.78%.

On to `Cc1ccc(S(=O)(=O)N2CCN(C(=O)CCC(=O)NC3CCCc4ccccc43)CC2)cc1` (stereo unspecified), for which the inhibition is 4.27% (active).

As to `C[C@@H]1CN([C@@H](C)CO)C(=O)c2cc(NS(C)(=O)=O)ccc2O[C@@H](C)CCCCO[C@H]1CN(C)C(=O)Nc1ccc2c(c1)OCO2`, the inhibition is 0.65%.

On to `Brc1ccccc1C1N=C(c2ccccc2)NO1` (stereo unspecified), for which the inhibition was 1.91%.

As for `O=C1CC[C@@H](C(=O)N2CSC[C@@H]2C(=O)Nc2ccc(C(F)(F)F)cc2)N1`, the inhibition was 0.12%.

As for `COc1ccc(-c2nnc(SC(=O)N3c4ccccc4Sc4ccccc43)o2)cc1`, the inhibition was -1.53%.

With `Cc1nc2ccccn2c(=O)c1NC(=O)c1ccc(Br)o1`, the inhibition was 1.03%.

Regarding `Cc1nnc(SCc2nc3ccccc3nc2C)s1`, the inhibition was 0.55%.

In the case of `CC1CCCCC12NC(=O)N(CC(=O)N1CCN(c3ccccc3)CC1)C2=O` (stereo unspecified), the inhibition is 1.67%.

As for `CCc1cc(C(=O)N(CC)CC(=O)Nc2c(F)cccc2F)sc1C`, the inhibition is 1.94%.

`O=S(=O)(c1cccc(C(F)(F)F)c1)N1c2ccccc2-n2cccc2C1c1cccnc1` (stereo unspecified): the inhibition was 0.07%.

Consider `Cc1ccc(C(=O)NC(C)C(c2cccs2)N2CCOCC2)cc1C` (stereo unspecified), for which the inhibition is 0.43%.

As to `O=C(Nc1cccc(F)c1)N1C2CCC1CC(O)(c1cccnc1)C2` (stereo unspecified), the inhibition was 0.14%.

As for `Cc1ccc(Nc2nc(N)nc(CSc3nnc(C)s3)n2)cc1`, the inhibition was 4.29% (active).

Regarding `CCN1C(=O)[C@H]2[C@@H](c3ccccc3)N[C@]3(CCCN(Cc4ccc(C)cc4)C3=O)[C@H]2C1=O`, the inhibition was 0.28%.

For the molecule `CC1(C)CN(Cc2cccnc2)C(=O)[C@H]1CC(=O)Nc1ccc(Br)cc1`, the inhibition is -0.18%.

Take `C[C@H]1Cn2cnc(C(=O)N[C@@H](Cc3c[nH]c4ccccc34)C(=O)OC(C)(C)C)c2C(=O)N1`: the inhibition was 0.77%.

Take `COc1ccc(C(=O)OCC(=O)c2cc(C)n(CC3CCCO3)c2C)cc1[N+](=O)[O-]` (stereo unspecified): the inhibition was 0.28%.

(Values after PubChem BioAssay AID504766 (The Scripps Research Institute Molecular Screening Center, 2011).)
